A selection: hits, their analogues and other compounds. The true share with any hit is near 19%.
DT40 TDP1 no CPT = qHTS for Inhibitors of human tyrosyl-DNA phosphodiesterase 1 (TDP1): qHTS in cells in absence of CPT | DT40 Tdp1-/- hTDP1 cells, no CPT, ATP luminescence, 48 h | Potency, µM (top dose mostly 46.2 µM), without a hit: at the top dose activity change, negative = growth inhibition, most hits filed as inhibitors | hit rate 15% among 420,000; further: potency means the concentration at half of the fitted maximal effect; on the % scale 0 is the no-effect control and ±100 the full control effect; nearly all actives have a fitted effect of over 55% in size
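DT40 Tdp1-/-;hTDP1 cells, no CPT (DMSO vehicle only), 400 cells/well; compounds pin-transferred; ≥48 hr, 37 °C; CellTiter-Glo 30 min RT dark, luminescence read.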
TDP1 inh = qHTS Assay for Inhibitors of Tyrosyl-DNA Phosphodiesterase (TDP1). Tyrosyl-DNA phosphodiesterase 1 (Homo sapiens), Q9NUW8. recombinant TDP1, AlphaScreen DNA substrate cleavage. Potency, µM (series often up to 130 µM), without a hit: at the highest dose activity change, negative = inhibition, actives largely listed as inhibitors. hit rate 0.28% among 350,000; further: potency means the concentration at half of the fitted maximal effect; on the % scale 0 is the no-effect control and ±100 the full control effect; nearly all actives have a fitted effect of over 40% in size
Target sequence (Q9NUW8 whole entry, looked up): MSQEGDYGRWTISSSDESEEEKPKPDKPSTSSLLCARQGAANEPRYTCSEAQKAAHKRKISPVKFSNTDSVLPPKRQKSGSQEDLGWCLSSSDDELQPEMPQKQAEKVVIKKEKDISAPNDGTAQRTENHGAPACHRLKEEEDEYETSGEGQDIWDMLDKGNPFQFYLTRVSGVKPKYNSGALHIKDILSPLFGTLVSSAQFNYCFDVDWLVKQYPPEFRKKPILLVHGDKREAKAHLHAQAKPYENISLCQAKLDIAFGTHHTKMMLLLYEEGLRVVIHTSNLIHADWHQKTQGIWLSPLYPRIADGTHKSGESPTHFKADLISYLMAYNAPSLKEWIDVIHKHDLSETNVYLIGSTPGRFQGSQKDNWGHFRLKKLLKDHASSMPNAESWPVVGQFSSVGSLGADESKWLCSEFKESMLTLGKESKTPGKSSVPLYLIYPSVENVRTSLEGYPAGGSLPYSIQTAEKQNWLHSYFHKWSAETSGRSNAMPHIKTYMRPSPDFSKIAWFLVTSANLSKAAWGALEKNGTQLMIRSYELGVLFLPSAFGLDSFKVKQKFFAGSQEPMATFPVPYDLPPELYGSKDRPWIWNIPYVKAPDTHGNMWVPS
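Here, a 5' biotin and 3' phosphotyrosine-FITC DNA oligonucleotide reports Tdp1 activity: intact substrate bridges AlphaScreen beads, while cleavage leaves a 3' phosphate and drops signal. All incubations at room temperature.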
DT40 TDP1 CPT = qHTS for Inhibitors of human tyrosyl-DNA phosphodiesterase 1 (TDP1): qHTS in cells in presence of CPT | AID 686979, 2013 | hit rate 12% among 420,000 | chicken DT40 Tdp1-/-;hTDP1 cells + 20 nM CPT, ATP luminescence, 48 h | Potency, µM (highest dose often 46.2 µM), for inactives: top-dose activity change, negative = growth inhibition, hits mostly inhibitors; further: potency means the concentration at half of the fitted maximal effect; on the % scale 0 is the no-effect control and ±100 the full control effect; nearly all actives have a fitted effect of over 55% in size
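Cell growth measured by CellTiter-Glo luminescence after a minimum 48 h, 37 C compound exposure with 20 nM CPT in Tdp1-knockout DT40 cells stably expressing hTDP1, seeded 400/well; qHTS titration format.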
HepG2 viability = qHTS for Inhibitors of TGF-b: Cytotox Counterscreen | HepG2 CAGA-GFP viability, ATP luminescence, 18 h | Potency, µM (highest dose often 46.1 µM), without a hit: top-dose activity change, negative = cytotoxicity, actives largely listed as cytotoxic | hit rate 0.76% among 410,000; further: potency means the concentration at half of the fitted maximal effect
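CellTiter-Glo luminescence gave cytotoxicity after 18 hours at 37 degrees C. The cells were HepG2 CAGA-GFP in 1% FBS DMEM, stimulated with 500 pg/mL TGF-beta after compound addition. %Activity was normalised to no-cell wells (complete cell-killing) and DMSO (no toxicity), and curves were fitted and classified.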
TGFb SMAD3 inh = qHTS for Inhibitors of TGF-b | HepG2 CAGA-GFP TGF-b/SMAD3 reporter, GFP fluorescence, 18 h; TGF-beta stimulated, 500 pg/mL final | Potency, µM (titrated, usually from 46.1 µM), inactives show top-dose activity, negative = inhibition, most hits filed as inhibitors | hit rate 1.2% among 410,000 | AID 588855, 2011; further: potency means the concentration at half of the fitted maximal effect; on the % scale 0 is the no-effect control and ±100 the full control effect; nearly all actives have a fitted effect of over 65% in size
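Per well, imaged GFP fluorescence of HEPG2 CAGA-GFP cells gives the signal; cells get compound, then TGF-beta (500 pg/mL final), 18 h at 37 degrees C; %Activity versus -TGF-beta and +DMSO controls.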
IL-1B inflam inh = qHTS for Inhibitors of Inflammasome Signaling: IL-1-beta AlphaLISA Primary Screen | AID 743279, 2014 | THP-1 LPS/ATP IL-1B secretion, AlphaLISA, 16 h; hits give low values | activity change, % at 57.5 µM | hit rate 4.7% among 360,000; in the data active means activity change below about -50%; inconclusive means mostly about -30% to -49%; further: on the % scale 0 is the no-effect control and ±100 the full control effect
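THP-1 cells pretreated 1 hr with compounds (up to 57.5 uM final), then stimulated with LPS (250 ng/mL final) plus ATP (1.25 mM final); secreted IL-1B measured by AlphaLISA after 16 hr, decreased signal indicating inhibition.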
* hit, by the source's call; [ ] = dose if it differs, or a comment. Unless noted, the call rests on the fitted dose curve; in most records, active means well fitted curve in the direction sought with a large enough effect; inconclusive means small, poorly fitted or top-dose-only effect, or another doubt; inactive means no such curve, though single readings can be large; an effect the other way counts as inactive or inconclusive.

For CCOC(=O)c1c(C)[nH]c(C(=O)OCC(=O)Nc2cc(C)ccc2OC)c1C the results were DT40 TDP1 no CPT 4.1µM*, TDP1 inh 2%, DT40 TDP1 CPT 2.6µM*, HepG2 viability -23%, TGFb SMAD3 inh 3% and IL-1B inflam inh 40.
Screening CC(=O)c1ccc(NC(=S)NCCc2cccc(Cl)c2)cc1 returned DT40 TDP1 no CPT inconclusive, TDP1 inh -1%, DT40 TDP1 CPT inconclusive, HepG2 viability -21%, TGFb SMAD3 inh inconclusive and IL-1B inflam inh 45.
For O=C(CN1C2CCCC1CC(NC(=O)C1CCCCC1)C2)NCc1ccc(F)cc1 (stereo not drawn) the results were DT40 TDP1 no CPT 16µM*, DT40 TDP1 CPT inconclusive, HepG2 viability 0%, TGFb SMAD3 inh -16% and IL-1B inflam inh 0.
For CCCCCCN1C[C@@H](O)[C@H](n2cc(-c3ccc(F)cc3)nn2)C[C@@H]1c1ccc(C)cc1 the results were DT40 TDP1 no CPT 21µM*, DT40 TDP1 CPT inconclusive, HepG2 viability -24%, TGFb SMAD3 inh -3% and IL-1B inflam inh 3.
`Cc1ccc(C)c(CNC(=O)C2CCN(c3nc4ccccc4nc3C(F)(F)F)CC2)c1` gave DT40 TDP1 no CPT inconclusive, TDP1 inh 3%, DT40 TDP1 CPT inconclusive, HepG2 viability -15% and TGFb SMAD3 inh inconclusive.
O=C(c1cccs1)N1CCCc2cc(NS(=O)(=O)c3ccc(Cl)cc3)ccc21 was read as DT40 TDP1 no CPT inconclusive, TDP1 inh -1%, DT40 TDP1 CPT inconclusive, HepG2 viability -8% and TGFb SMAD3 inh inconclusive.
`CCOc1ccc(C(=O)c2cn(CC(=O)Nc3ccc4c(c3)OCO4)c3ccc(OC)cc3c2=O)cc1` gave DT40 TDP1 no CPT inconclusive, TDP1 inh 9%, DT40 TDP1 CPT inconclusive, HepG2 viability 0% and TGFb SMAD3 inh 3%.
For Cc1c(C(=O)Nc2c3c(nn2C(C)(C)C)CS(=O)(=O)C3)cccc1[N+](=O)[O-] the results were DT40 TDP1 no CPT inconclusive, TDP1 inh 5%, DT40 TDP1 CPT inconclusive, HepG2 viability 0%, TGFb SMAD3 inh 2% and IL-1B inflam inh -21.
`CC(C)NC(=O)c1cn([C@H]2CC[C@@H](NC(=O)/C=C/c3cccs3)CC2)nn1` gave DT40 TDP1 no CPT -17% and DT40 TDP1 CPT inconclusive.
Screening COc1ccccc1NC(=O)c1cc(S(=O)(=O)N2CCc3ccccc32)ccc1F returned DT40 TDP1 no CPT inconclusive, TDP1 inh 2%, DT40 TDP1 CPT 18µM*, HepG2 viability 8%, TGFb SMAD3 inh 7% and IL-1B inflam inh 19.
For Nc1ncnc2c1ncn2[C@@H]1O[C@H](C(=O)NC2CC2)[C@H](O)[C@H]1O the results were TDP1 inh 6%[56.1 µM].
Screening COc1ccc2ncc3c(-c4ccccc4)nn(-c4ccc(C)c(C)c4)c3c2c1 returned DT40 TDP1 no CPT 9.2µM*, TDP1 inh 0%, DT40 TDP1 CPT 12µM*, HepG2 viability 1% and TGFb SMAD3 inh 23%.
CCOc1ccc(NC(=O)CSc2nnc(-c3ccc(OCC)cc3)o2)cc1 was read as DT40 TDP1 no CPT 4%, TDP1 inh 9%, DT40 TDP1 CPT -17%, HepG2 viability 1% and TGFb SMAD3 inh 3%.
Cc1cnc(NC(=O)CC(C)c2ccccc2)s1 (stereo not drawn) was read as DT40 TDP1 no CPT 5.2µM*, DT40 TDP1 CPT 6.5µM*, HepG2 viability -8%, TGFb SMAD3 inh 1% and IL-1B inflam inh 36.
`COc1ccc(N(C(=O)Cn2nnc(-c3ccccc3F)n2)C(C(=O)NCC2CCCO2)c2ccc(Cl)cc2)cc1` (stereo not drawn) gave DT40 TDP1 no CPT 9.2µM*, TDP1 inh 5%, DT40 TDP1 CPT inconclusive, HepG2 viability -1%, TGFb SMAD3 inh 3% and IL-1B inflam inh 13.
OC(CN1CCN(c2ncc(C(F)(F)F)cc2Cl)CC1)c1ccccc1 (stereo not drawn) was read as DT40 TDP1 no CPT inconclusive, DT40 TDP1 CPT inconclusive, HepG2 viability -54%, TGFb SMAD3 inh inconclusive and IL-1B inflam inh 4.
COc1ccc(CN2CCOc3ccc(CN4CCCCC4CO)cc3C2)c(OC)c1 (stereo not drawn) was read as DT40 TDP1 no CPT inconclusive and DT40 TDP1 CPT 4%[9.04 µM].
Cc1nc2c(C(=O)NCCc3ccc(Cl)cc3)c[nH]n2c(=O)c1Cc1ccc(Cl)cc1 was read as DT40 TDP1 no CPT inconclusive, TDP1 inh 13%, DT40 TDP1 CPT -5%, HepG2 viability 11µM* and TGFb SMAD3 inh inconclusive.
For O=C(Nc1cccc(-c2ccc(N3CCOCC3)nn2)c1)c1ccc([N+](=O)[O-])cc1 the results were DT40 TDP1 no CPT inconclusive, DT40 TDP1 CPT inconclusive, HepG2 viability -34%, TGFb SMAD3 inh -11% and IL-1B inflam inh -8.
CCOC(=O)c1c(-c2ccc(C)cc2)csc1NC(=O)C1CCCO1 (stereo not drawn) was read as DT40 TDP1 no CPT 26µM*, TDP1 inh -1%, DT40 TDP1 CPT inconclusive, HepG2 viability -31%, TGFb SMAD3 inh -1% and IL-1B inflam inh 7.
`CCn1ccc2cc(S(=O)(=O)N3CCCN(C(=O)Nc4ccccc4C(F)(F)F)CC3)ccc21` gave TDP1 inh 9%, HepG2 viability -1% and TGFb SMAD3 inh -13%.
CC(C)S(=O)(=O)c1csc(NC(=O)Nc2cccc([N+](=O)[O-])c2)c1Cl was read as DT40 TDP1 no CPT 15µM*, TDP1 inh 3%, DT40 TDP1 CPT 16µM*, HepG2 viability -15%, TGFb SMAD3 inh -16% and IL-1B inflam inh -17.
For O=C(Nc1ccc(F)c(F)c1)c1cc(S(=O)(=O)NC2CCCC2)ccc1F the results were DT40 TDP1 no CPT 23µM*, TDP1 inh 5%, DT40 TDP1 CPT inconclusive, HepG2 viability -16% and TGFb SMAD3 inh inconclusive.

High-throughput results (PubChem)
